# Active and inactive are the calls of the source. Unless noted, how the calls were made is not given here.
# Assays:
# [1] = tested on: Wnt5a (protein binding on small-molecule microarray); assay: Wnt5a binders on small-molecule microarray, primary screen, biophysical, 635/667 nm fluorescence (AID 1142); details: 635 nm fluorescence, higher = more signal;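 further: fluorescence read at 667 nm with signal to noise per printed feature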
# [2] = cell viability in Huh7 cells, primary screen, cytotoxicity control for HCV replication inhibitor project, CellTiter-Glo luminescence, basal, 48 h (AID 1143); details: Huh7 HCV replicon, higher = more signal, called active from +8 up or from −8 down;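 further: Huh7 hepatoma cells carrying a hepatitis C replication reporter with no stimulus; test concentration not given here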
# [3] = P. aeruginosa biofilm formation inhibitors, primary screen, PAO1 strain, BacTiter-Glo luminescence, LB-PBS (AID 1144); details: 12 h, higher = more signal
# [4] = CREB reporter modulators without forskolin, primary screen, cell-based, PC12, CRE-LacZ reporter, unstimulated (AID 1145); details: no forskolin, luminescence, 4.5 h, higher = more signal, called active from +8 up or from −8 down
# [5] = CREB reporter modulators under forskolin, primary screen, cell-based, PC12, CRE-LacZ reporter, forskolin-stimulated (AID 1146); details: luminescence, 4.5 h, higher = more signal, called active from +8 up or from −8 down;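 further: PC12 cells with 6xCRE LacZ reporter stimulated by forskolin 10 µM; beta-galactosidase reporter signal reflecting CREB driven transcription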
# [6] = biological target: Streptavidin (Streptomyces avidinii) (UniProt P22629); assay: streptavidin binders on small-molecule microarray, primary screen, artefact control for SMM compound annotation, biophysical, 635/667 nm fluorescence (AID 1147); details: streptavidin binding, higher = more signal;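 further: signal reflects streptavidin binding to arrayed compounds as a control protein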
# [7] = small-molecule binders of probe aInhba, primary screen, biochemical, small-molecule microarray, 635/667 nm fluorescence (AID 1148); details: higher = more signal;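 further: score merges 667nm spot fluorescence with signal-to-noise for antibody binding to printed compounds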
# Torsin-1A (Homo sapiens) [8] = biological target: Torsin-1A (Homo sapiens) (UniProt O14656); assay: torsin A binders from cell lysate, primary screen, small-molecule microarray, wild-type, 635/667 nm (AID 1149); details: COS7 hTOR1A-WT lysate, 635 nm fluorescence, higher = more signal
# Torsin-1A (Homo sapiens) [9] = biological target: Torsin-1A (Homo sapiens) (UniProt O14656); assay: small-molecule binders of mutant TOR1A in lysate, primary screen, cell lysate, small-molecule microarray, COS7 lysate, 635/667 nm fluorescence (AID 1150); details: COS7 hTOR1A mutant lysate, 635 nm fluorescence, higher = more signal;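 further: score pools 667 nm emission and signal to noise measuring lysate protein binding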
# [10] = tested on: Sonic hedgehog protein (Shh); assay: small-molecule binders of Shh protein, primary screen, biochemical, small-molecule microarray, 635/667 nm fluorescence (AID 1151); details: small-molecule microarray binding, 635 nm fluorescence; higher = more signal;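 further: Shh protein binding to compounds spotted on small-molecule microarray slides; score combines spot fluorescence intensity with signal-to-noise across triplicate slides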
# [11] = E. coli DRC41 culture turbidity changes, primary screen, E. coli filamentation inducer project, strain DRC41, OD650, 48 h (AID 1152);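 further: E. coli MC1000 strain DRC41 lacking acrAB efflux pump and sulA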; details: E. coli DRC41 (acrAB sulA), higher = more signal, called active from +8 up or from −8 down
# [12] = small-molecule binders of probe aLefty1, primary screen, biochemical, small-molecule microarray, 635/667 nm fluorescence (AID 1153); details: higher = more signal;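 further: score merges spot fluorescence with signal-to-noise ratio from the scanned slide images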
# [13] = PSAC antagonists in infected red cells, primary screen, cell-based, P. falciparum Indochina, OD700, 1 h (AID 1154); details: P. falciparum Indochina infected RBC osmotic lysis, higher = more signal, called active from +8 up or from −8 down
# [14] = PSAC antagonists in infected red cells, primary screen, cell-based, P. falciparum Indochina, OD700, 2 h (AID 1155);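 further: lysis reports solute entry through the parasite surface anion channel PSAC; channel blockers reduce lysis of infected cells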; details: P. falciparum Indochina infected erythrocytes, osmotic lysis OD700; higher = more signal, called active from +8 up or from −8 down
# [15] = osmotic lysis modulators in infected erythrocytes, primary screen, PSAC antagonist project, cell-based, P. falciparum Indochina, OD700, 3 h (AID 1156); details: higher = more signal, called active from +8 up or from −8 down
# [16] = PSAC antagonists in infected red cells, primary screen, cell-based, P. falciparum Indochina, OD700, 18 h (AID 1157); details: P. falciparum Indochina infected erythrocytes, osmotic lysis OD700, 18 h; higher = more signal, called active from +8 up or from −8 down
# [17] = modulators of S6 phosphorylation in cells, primary screen, cell-based, A549, cytoblot, luminescence, serum-stimulated (AID 1158); details: A549 phospho-S6 cytoblot, 5 h, higher = more signal;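 further: serum-stimulated A549 lung adenocarcinoma cells; signal is phosphorylated S6 detected by cytoblot immunostaining with HRP secondary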
# [18] = biological target: NADPH oxidase 2 (Homo sapiens) (UniProt P04839); assay: NOX2-dependent H2O2 signal modulators, primary screen, NOX inhibitor project, cell-based, HEK293-NOX2, PMA-stimulated, Amplex Red fluorescence (AID 1159); details: 45 min, higher = more signal, called active from +8 up or from −8 down; further: test concentration not given here
# [19] = biological target: NADPH oxidase 4 (Homo sapiens) (UniProt Q9NPH5); assay: NOX4-dependent H2O2 signal modulators, primary screen, NOX inhibitor project, cell-based, HEK293-NOX4, tetracycline-induced, Amplex Red fluorescence (AID 1160); details: 45 min, higher = more signal, called active from +8 up or from −8 down
# [20] = biological target: NADPH oxidase 5 (Homo sapiens) (UniProt Q96PH1); assay: NOX5-dependent H2O2 signal modulators, primary screen, NOX inhibitor project, cell-based, HEK293-NOX5, Amplex Red fluorescence (AID 1161); details: HEK293-NOX5, ionomycin, 45 min, higher = more signal
# NADPH oxidase 5 (Homo sapiens), sequence (Q96PH1 whole entry, looked up): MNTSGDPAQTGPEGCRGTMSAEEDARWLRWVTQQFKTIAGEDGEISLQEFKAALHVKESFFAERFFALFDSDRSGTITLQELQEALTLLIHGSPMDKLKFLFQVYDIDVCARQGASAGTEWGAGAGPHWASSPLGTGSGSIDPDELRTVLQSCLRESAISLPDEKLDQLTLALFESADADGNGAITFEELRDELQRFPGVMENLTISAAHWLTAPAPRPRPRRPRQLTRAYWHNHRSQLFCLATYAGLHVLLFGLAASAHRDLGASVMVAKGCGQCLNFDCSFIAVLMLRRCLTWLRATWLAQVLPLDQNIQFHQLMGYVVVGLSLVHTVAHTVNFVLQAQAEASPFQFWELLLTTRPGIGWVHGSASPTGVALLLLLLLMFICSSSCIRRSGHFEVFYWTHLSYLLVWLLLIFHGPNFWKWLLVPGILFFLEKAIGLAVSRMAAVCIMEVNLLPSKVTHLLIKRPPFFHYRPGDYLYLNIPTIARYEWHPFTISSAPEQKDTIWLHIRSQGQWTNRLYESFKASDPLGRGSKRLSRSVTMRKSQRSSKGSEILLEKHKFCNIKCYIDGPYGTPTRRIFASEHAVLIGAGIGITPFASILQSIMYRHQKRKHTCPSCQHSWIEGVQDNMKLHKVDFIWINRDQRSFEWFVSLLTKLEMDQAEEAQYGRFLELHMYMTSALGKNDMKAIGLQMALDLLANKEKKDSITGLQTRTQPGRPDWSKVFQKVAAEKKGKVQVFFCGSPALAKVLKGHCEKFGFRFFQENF
# Torsin-1A (Homo sapiens), sequence (O14656 whole entry, looked up): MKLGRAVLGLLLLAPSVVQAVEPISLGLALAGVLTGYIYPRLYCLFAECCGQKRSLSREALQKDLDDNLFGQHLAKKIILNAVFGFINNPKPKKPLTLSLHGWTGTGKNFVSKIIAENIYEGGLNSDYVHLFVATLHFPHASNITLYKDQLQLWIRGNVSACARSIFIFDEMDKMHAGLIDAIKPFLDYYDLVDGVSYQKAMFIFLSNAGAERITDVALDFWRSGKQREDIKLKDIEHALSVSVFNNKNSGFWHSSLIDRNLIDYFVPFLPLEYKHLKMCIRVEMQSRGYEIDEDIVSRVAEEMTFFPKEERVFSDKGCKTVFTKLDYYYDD
# NADPH oxidase 2 (Homo sapiens), sequence (P04839 whole entry, looked up): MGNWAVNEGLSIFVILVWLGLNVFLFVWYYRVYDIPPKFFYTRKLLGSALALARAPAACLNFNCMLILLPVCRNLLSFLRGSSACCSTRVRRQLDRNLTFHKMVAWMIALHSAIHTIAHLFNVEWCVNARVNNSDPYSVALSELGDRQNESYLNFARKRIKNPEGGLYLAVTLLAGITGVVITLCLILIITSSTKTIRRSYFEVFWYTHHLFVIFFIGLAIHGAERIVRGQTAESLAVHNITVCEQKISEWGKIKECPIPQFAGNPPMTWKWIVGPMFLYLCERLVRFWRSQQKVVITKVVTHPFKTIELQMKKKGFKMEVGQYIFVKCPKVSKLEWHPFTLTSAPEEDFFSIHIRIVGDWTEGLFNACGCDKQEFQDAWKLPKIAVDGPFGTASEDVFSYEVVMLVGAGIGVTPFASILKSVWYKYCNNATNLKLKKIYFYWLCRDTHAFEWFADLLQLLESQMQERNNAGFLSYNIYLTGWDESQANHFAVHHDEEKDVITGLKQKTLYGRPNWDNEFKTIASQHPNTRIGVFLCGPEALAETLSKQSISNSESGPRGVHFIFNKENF
# NADPH oxidase 4 (Homo sapiens), sequence (Q9NPH5 whole entry, looked up): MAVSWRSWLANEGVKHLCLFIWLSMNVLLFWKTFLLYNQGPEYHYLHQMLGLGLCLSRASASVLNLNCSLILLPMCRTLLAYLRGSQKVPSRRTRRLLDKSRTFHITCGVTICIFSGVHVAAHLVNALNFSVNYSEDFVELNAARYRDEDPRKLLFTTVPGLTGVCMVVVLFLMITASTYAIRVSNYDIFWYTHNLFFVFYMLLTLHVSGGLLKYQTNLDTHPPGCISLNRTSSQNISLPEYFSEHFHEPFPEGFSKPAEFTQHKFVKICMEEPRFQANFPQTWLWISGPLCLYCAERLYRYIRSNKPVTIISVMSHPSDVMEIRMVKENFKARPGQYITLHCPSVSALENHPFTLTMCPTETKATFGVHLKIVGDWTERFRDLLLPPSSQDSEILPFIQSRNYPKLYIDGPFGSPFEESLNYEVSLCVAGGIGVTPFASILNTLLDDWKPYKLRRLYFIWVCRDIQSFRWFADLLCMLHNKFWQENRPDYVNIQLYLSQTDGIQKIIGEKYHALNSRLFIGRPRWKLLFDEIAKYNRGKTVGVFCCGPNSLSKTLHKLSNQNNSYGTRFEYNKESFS
# Streptavidin (Streptomyces avidinii), sequence (P22629 whole entry, looked up): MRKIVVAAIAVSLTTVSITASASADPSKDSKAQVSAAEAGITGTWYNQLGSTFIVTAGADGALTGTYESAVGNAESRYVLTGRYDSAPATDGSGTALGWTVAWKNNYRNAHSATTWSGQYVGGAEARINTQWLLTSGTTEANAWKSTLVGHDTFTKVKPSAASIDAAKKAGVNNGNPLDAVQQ
SMILES,composite z-score [1],z-score [2],z-score [3],z-score [4],z-score [5],composite z-score [6],composite z-score [7],composite z-score (Torsin-1A (Homo sapiens) [8]),composite z-score (Torsin-1A (Homo sapiens) [9]),composite z-score [10],z-score [11],composite z-score [12],z-score [13],z-score [14],z-score [15],z-score [16],z-score [17],z-score [18],z-score [19],z-score [20]
NCCCCCNC(=O)[C@@H]1C[C@@H]2C(=O)N[C@@H](Cc3ccccc3)C(=O)N2[C@@H]1c1cccc(OCCO)c1,0.0984,0.213 (inactive),0.205 (inactive),0.415 (inactive),0.201 (inactive),0.44,-0.182,0.89,0.373,0.867,-0.389 (inactive),-0.101,3.51 (inactive),0.418 (inactive),1.18 (inactive),0.351 (inactive),-0.0201,2.11 (inactive),-0.729 (inactive),0.832
CCc1oc(CC[C@@H](CO)NC(=O)NCCn2cc(C3(O)CCCCC3)nn2)c(C(=O)OC)c1C(=O)OC,0.209,-0.186 (inactive),0.73 (inactive),1.01 (inactive),1.01 (inactive),-0.0709,0.174,1.31,1.11,2.09,-1.26 (inactive),0.0768,25.6 (active),7.39 (inactive),0.709 (inactive),1.07 (inactive),-0.524,-1.59 (inactive),-0.491 (inactive),-1.14
CN1C(=O)C2C=CC(C(O)Cc3ccccc3)N(Nc3ccccc3)C2C1=O (stereo not given),-0.0943,0.329 (inactive),-1.16 (inactive),0.626 (inactive),0.0426 (inactive),0.996,0.0622,0.279,0.444,-0.52,-1.55 (inactive),-0.0501,1.15 (inactive),0.872 (inactive),0.215 (inactive),0.9 (inactive),-0.709,-1.57 (inactive),-4.77 (inactive),-3.59
COCCOC(=O)N1C(=O)[C@@]2(c3cc(C#CCCO)ccc31)[C@H](C(=O)N1CCc3cc(OC)c(OC)cc3C1)[C@H]1C(=O)O[C@H](c3ccccc3)[C@H](c3ccccc3)N1[C@@H]2c1ccc(O)cc1,0.304,-0.173 (inactive),-0.14 (inactive),-0.815 (inactive),-0.742 (inactive),0.25,0.132,0.73,0.538,0.918,0.38 (inactive),0.88,1.49 (inactive),0.349 (inactive),0.262 (inactive),0.222 (inactive),0.113,1.26 (inactive),0.706 (inactive),1.29
COc1ccc(C(=O)Nc2cccc(CN3C(=O)[C@]4(O[C@H](CCO)[C@@H]([Si](C)(C)c5ccc(OC)cc5)[C@@H]4C)c4ccccc43)c2)cc1,0.24,-8.03 (active),-0.694 (inactive),10.9 (active),-1.29 (inactive),0.388,-0.121,0.271,0.424,1.83,-0.172 (inactive),0.0698,2.54 (inactive),1.45 (inactive),0.374 (inactive),1.85 (inactive),-0.59,-6.65 (inactive),-2.74 (inactive),-3.1
COc1ccc(NN2C(C(O)c3ccc([N+](=O)[O-])cc3)C=CC3C(=O)N(C4CCCCC4)C(=O)C32)cc1 (stereo not given),-0.0777,-0.416 (inactive),-1.05 (inactive),-0.667 (inactive),-0.441 (inactive),1.99,0.199,-0.233,0.382,-0.49,-0.256 (inactive),0.3,7.78 (inactive),1.11 (inactive),-0.187 (inactive),0.708 (inactive),-0.126,-1.03 (inactive),-2.3 (inactive),-0.48
C=CCNC(=O)[C@@H]1[C@H]2C(=O)O[C@H](c3ccccc3)[C@H](c3ccccc3)N2[C@H](c2ccccc2OCCO)[C@@]12C(=O)N(C(=O)OCCOC)c1ccc(C#CCNC(N)=O)cc12,0.0308,-0.952 (inactive),-0.441 (inactive),-0.199 (inactive),0.447 (inactive),0.225,0.115,0.186,0.697,1.53,-0.302 (inactive),0.395,3.09 (inactive),0.483 (inactive),1.3 (inactive),0.466 (inactive),0.425,1.77 (inactive),1.54 (inactive),-0.131
[N-]=[N+]=NCc1ccccc1C[C@]1(C(=O)NCC(O)CO)N=C(c2ccc(OCCCO)cc2)O[C@H]1c1ccccc1 (stereo not given in full),0.185,-3.58 (inactive),0.55 (inactive),1.87 (inactive),-0.621 (inactive),0.236,0.109,0.381,0.777,-1.52,0.243 (inactive),0.33,13.1 (active),0.998 (inactive),-0.593 (inactive),0.865 (inactive),-0.0127,2.49 (inactive),0.717 (inactive),-0.632
O=C(NCc1ccccc1)[C@@H]1c2ccccc2C(=O)N(CC23CC4CC(CC(C4)C2)C3)[C@H]1c1ccc(CO)cc1,0.237,-2 (inactive),0.196 (inactive),-0.439 (inactive),0.707 (inactive),0.467,-0.377,0.239,0.654,1.83,-1.09 (inactive),-0.538,3.76 (inactive),0.295 (inactive),1.76 (inactive),0.134 (inactive),-0.366,-2.38 (inactive),0.191 (inactive),-1.55
C=C(CCCC)/C(=C/C[C@@H](OC(C)=O)c1ccccc1OCCO)c1cnc2ccccc2c1,0.0953,-1.6 (inactive),-0.131 (inactive),2.02 (inactive),-0.185 (inactive),-0.0227,-0.0736,1.11,-0.438,1.02,-0.19 (inactive),0.082,21.1 (active),4.29 (inactive),1.96 (inactive),1.39 (inactive),0.132,-1.87 (inactive),-1.61 (inactive),-1.79
C[C@@]1([C@@H](NC(=O)c2ccccc2)c2ccc(-c3ccccc3)cc2)C[C@H]1C1CCCCC1,0.367,0.147 (inactive),-0.232 (inactive),0.201 (inactive),0.957 (inactive),1.1,0.333,0.0627,-0.0293,-1.1,-2.22 (inactive),0.476,-0.118 (inactive),0.28 (inactive),0.833 (inactive),0.888 (inactive),0.994,-0.658 (inactive),-1.06 (inactive),-0.782
C=CCOC(=O)[C@@H]1[C@H]2C(=O)O[C@H](c3ccccc3)[C@H](c3ccccc3)N2[C@H](c2ccc(OCCOC(=O)[C@@H]3C[C@@H]4C(=O)N[C@@H](CCCCN(C)C)C(=O)N4[C@@H]3c3ccc(O)cc3)cc2)[C@@]12C(=O)Nc1ccc(I)cc12,0.312,-0.768 (inactive),-0.975 (inactive),-0.675 (inactive),0.595 (inactive),0.321,0.0649,0.724,1.84,1.74,-0.193 (inactive),-0.012,-1.43 (inactive),0.997 (inactive),3.77 (inactive),0.374 (inactive),-0.381,1.36 (inactive),0.636 (inactive),0.167
COC(=O)C(CC#Cc1ccc2c(c1)[C@]1(C(=O)N2)[C@H](C(=O)O)[C@H]2C(=O)O[C@H](c3ccccc3)[C@H](c3ccccc3)N2[C@@H]1c1ccc(O)cc1)C(=O)OC,-0.265,0.674 (inactive),-0.208 (inactive),-0.467 (inactive),-0.686 (inactive),-0.641,-0.0405,-0.21,0.446,-0.613,-0.818 (inactive),0.145,1.83 (inactive),-0.038 (inactive),-0.15 (inactive),-0.0548 (inactive),0.148,0.699 (inactive),-0.0438 (inactive),0.921
C=C(CCCC)C(=O)CC[C@@H](OC(=O)c1cccnc1)c1ccc(CO)o1,0.314,-0.0785 (inactive),-0.0897 (inactive),2.41 (inactive),0.783 (inactive),1.05,-0.0774,0.984,1.74,2.04,-0.367 (inactive),-0.289,3.22 (inactive),0.449 (inactive),0.873 (inactive),0.258 (inactive),0.264,0.341 (inactive),-0.942 (inactive),-1.04
COc1ccc(C(=O)Nc2ccc(CN3C(=O)[C@@]4(O[C@@H](CCO)[C@H]([Si](C)(C)c5ccc(OC)cc5)[C@H]4C)c4ccccc43)cc2)cc1,0.146,-8.02 (active),0.422 (inactive),3.11 (inactive),-1.27 (inactive),0.225,-0.201,1.05,0.471,1.96,-1.11 (inactive),0.155,25.1 (active),13.2 (active),1.6 (inactive),1.75 (inactive),-0.483,-6.53 (inactive),-2.48 (inactive),-0.954
CC(CO)N1C(=O)[C@@H]2C3C(=O)OCCC/C=C\[C@H]3OC23C=CCN(c2ccc4ccccc4c2)C(=O)[C@@H]13 (stereo not given in full),-0.632,0.645 (inactive),-1.02 (inactive),-0.0737 (inactive),0.156 (inactive),-0.342,-0.0719,-1.72,-1.03,-0.256,0.453 (inactive),-0.147,1.07 (inactive),0.0843 (inactive),1.87 (inactive),0.011 (inactive),-0.13,1.03 (inactive),-0.0122 (inactive),1.97
